For part of these data: Entries with a potency or affinity are not part of this list. Activity calls are given as the source filed them.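 The calls were made as follows, unless noted: active = hit in primary screen, with calcium signal over 5 SD above buffer well mean in both duplicates; inactive = the rest.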
What was measured:
[1] = tested on: TRPC4 beta (transient receptor potential cation channel C4), mouse; experiment: activators of mouse TRPC4 channel, confirmation, cell-based, Fluo4 calcium, HEK293 TRPC4beta/mu-opioid, duplicates, 10 µM (AID 2426;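 active = fluorescence ratio normalized to control raised more than 50% in primary screen plus both repeat runs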;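 as to activation: percent rise of integrated ratio over buffer wells lacking compound which define 0%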); conditions: Fluo4 calcium fluorescence, at 10 µM; stronger effect = higher value
[2] = tested on: transient receptor potential cation channel C4 beta (TRPC4), mouse; experiment: activators of mouse TRPC4 channel, confirmation, cell-based, second round, Fluo4, HEK293 TRPC4beta/mu-opioid, 1 µM (AID 2461;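 active = primary screen active and over 50% activation in each of two duplicate runs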;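 as to activation: 0% = wells without test compound as baseline of integrated fluorescence ratio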); conditions: Fluo4 calcium fluorescence, at 1 µM; stronger effect = higher value
[3] = tested on: TRPC4 (transient receptor potential cation channel C4 beta), mouse; experiment: positive allosteric modulators of mouse TRPC4, confirmation, cell-based, second round, Fluo-4, HEK293 TRPC4beta/mu-opioid, 1 µM (AID 2554;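 active = primary screen hit whose fluorescence ratio, in both repeats, exceeds the weak agonist control mean by 3 SD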); conditions: DAMGO EC20, Fluo-4 calcium flux, at 1 µM; stronger effect = higher value
[4] = tested on: TRPC4 beta (transient receptor potential cation channel C4), mouse; experiment: positive allosteric modulators of mouse TRPC4, confirmation, cell-based, Fluo-4, HEK293 TRPC4beta/mu-opioid (AID 2555;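 active = primary screen hit whose calcium fluorescence ratio, in both repeats, exceeds the weak agonist control mean by 3 SD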); conditions: DAMGO EC20, Fluo-4 calcium flux, at 10 µM; stronger effect = higher value
[5] = target: Short transient receptor potential channel 4 (Mus musculus) (UniProt Q9QUQ5); experiment: inhibitors of mouse TRPC4 channel, confirmation, cell-based, Fluo4, HEK293 TRPC4beta/mu-opioid (AID 2636;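 active = calcium signal cut by more than 3 SD below the full-agonist control yet still positive, in both repeats and the earlier primary screen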); conditions: DAMGO, Fluo4 calcium flux, at 10 µM; stronger effect = higher value
[6] = target: Short transient receptor potential channel 4 (Mus musculus) (UniProt Q9QUQ5); experiment: inhibitors of mouse TRPC4 channel, confirmation, cell-based, second round, Fluo4, HEK293 TRPC4beta/mu-opioid, 1 µM (AID 2637;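 active = calcium signal ratio cut to more than 3 SD under the fully stimulated control mean yet still positive, in both repeats and the primary screen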); conditions: Fluo4 calcium flux, DAMGO, at 1 µM; stronger effect = higher value
[7] = target: Short transient receptor potential channel 4 (Mus musculus) (UniProt Q9QUQ5); experiment: TRPC4 positive allosteric modulators, dose response, cell-based, HEK293 TRPC4/mu-opioid, Fluo-4 calcium, EC20 DAMGO (AID 434941;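 active = earlier screen potentiator hit that boosts the TRPC4 ion channel at some dose, with a dose response; inactive = no potentiation, no dose response, or not a prior hit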;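 also: calcium entry triggered by an EC20 dose of DAMGO at the co-expressed mu-opioid receptor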)
[8] = target: Short transient receptor potential channel 4 (Mus musculus) (UniProt Q9QUQ5); experiment: mouse TRPC4 channel inhibitors, dose response, cell-based, HEK293 TRPC4/mu-opioid, Fluo-4 calcium (AID 434942;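 active = primary screen inhibitor hit that blocks the TRPC4 channel at some tested dose, yielding a dose curve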)
[9] = target: Short transient receptor potential channel 6 (Mus musculus) (UniProt Q61143); experiment: inhibition of mouse TRPC6 channel, confirmation, selectivity assay for TRPC4 inhibitor project, cell-based, HEK293, membrane potential dye, duplicate (AID 434948;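 active = active in primary screen and both duplicates, each dropping signal beyond three positive-control SD with fluorescence still positive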); conditions: HEK293 TRPC6, membrane potential dye fluorescence, at 10 µM, stimulated with maximal-effect acetylcholine; stronger effect = higher value
[10] = target: Short transient receptor potential channel 6 (Mus musculus) (UniProt Q61143); experiment: activation of mouse TRPC6 channel, confirmation, selectivity assay for TRPC4 activator project, cell-based, HEK293, membrane potential dye, duplicate (AID 434950;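 active = membrane potential signal rise above negative control mean plus 3 SD in both duplicates, also active in the earlier TRPC4 screen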;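 as to activation: 0% = buffer only wells and 100% = acetylcholine maximal-effect wells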); conditions: HEK293 TRPC6, membrane potential fluorescence, at 10 µM; stronger effect = higher value
[11] = target: Short transient receptor potential channel 6 (Mus musculus) (UniProt Q61143); experiment: TRPC6 potentiation by TRPC4 potentiator hits, confirmation, selectivity assay for TRPC4 potentiator project, HEK293 cells, membrane potential dye, duplicate (AID 434952;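 active = compound raising the membrane signal above positive-control mean plus 3 SD in both repeats, and a primary screen hit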); conditions: HEK293 TRPC6, membrane potential dye fluorescence, at 10 µM, maximal acetylcholine added after compound; stronger effect = higher value
[12] = target: Short transient receptor potential channel 4 (Mus musculus) (UniProt Q9QUQ5); experiment: calcium flux activators in TRPC4/5HT1a cells, counter-screen for TRPC4 activator project, cell-based, second counter screen, HEK293 TRPC4/5HT1a, Fluo-4 (AID 434977;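 active = calcium signal rise above buffer-control mean plus 5 SD in both duplicates, and also a hit in the primary screen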;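 as to activation: plate controls were assay buffer for no effect and maximal serotonin response for full effect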); conditions: Fluo-4 calcium flux, at 10 µM; stronger effect = higher value
[13] = calcium flux inhibitors in TRPC4/5HT1a cells, confirmation, counter-screen for TRPC4 inhibitor project, cell-based, second counter screen, HEK293 TRPC4/5HT1a, Fluo-4 (AID 434978;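 active = primary screen active whose calcium signal fell more than 3 SD beyond the full-serotonin control mean in both duplicate plates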;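 also: serotonin given first at submaximal then at maximal dose after compound preincubation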); conditions: Fluo-4 calcium flux, at 10 µM, serotonin added to trigger calcium flux; stronger effect = higher value
[14] = tested on: TRPC4 (mouse), co-expressed with 5HT1a in HEK293; experiment: calcium flux potentiators in TRPC4/5HT1a cells, confirmation, counter-screen for TRPC4 potentiator project, cell-based, second counter screen, HEK293 TRPC4/5HT1a, Fluo-4 (AID 434979;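 active = signal rise over 3 SD above mean of control wells given weak agonist, in both repeats and first screen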); conditions: Fluo-4 calcium flux, at 10 µM, serotonin added at its EC20 dose; stronger effect = higher value
[15] = calcium flux activation in mu-opioid HEK293 cells, confirmation, counter-screen for TRPC4 activator project, cell-based, HEK293 mu-opioid receptor line (AID 449723); conditions: Fluo-4 calcium fluorescence, at 10 µM; stronger effect = higher value;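 also: counter screen cells carry the mu-opioid receptor alone and lack TRPC4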
[16] = calcium flux enhancement in mu-opioid HEK293 cells, confirmation, counter-screen for TRPC4 allosteric potentiator project, cell-based, HEK293 mu-opioid receptor line (AID 449724;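 active = calcium signal rise more than 3 SD above the low-dose agonist control mean, in both duplicate plates and the primary screen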); conditions: Fluo-4 calcium flux, at 10 µM, compound added before EC20 DAMGO stimulus; stronger effect = higher value

Chain of Short transient receptor potential channel 6 (Mus musculus) (Q61143 whole entry, looked up): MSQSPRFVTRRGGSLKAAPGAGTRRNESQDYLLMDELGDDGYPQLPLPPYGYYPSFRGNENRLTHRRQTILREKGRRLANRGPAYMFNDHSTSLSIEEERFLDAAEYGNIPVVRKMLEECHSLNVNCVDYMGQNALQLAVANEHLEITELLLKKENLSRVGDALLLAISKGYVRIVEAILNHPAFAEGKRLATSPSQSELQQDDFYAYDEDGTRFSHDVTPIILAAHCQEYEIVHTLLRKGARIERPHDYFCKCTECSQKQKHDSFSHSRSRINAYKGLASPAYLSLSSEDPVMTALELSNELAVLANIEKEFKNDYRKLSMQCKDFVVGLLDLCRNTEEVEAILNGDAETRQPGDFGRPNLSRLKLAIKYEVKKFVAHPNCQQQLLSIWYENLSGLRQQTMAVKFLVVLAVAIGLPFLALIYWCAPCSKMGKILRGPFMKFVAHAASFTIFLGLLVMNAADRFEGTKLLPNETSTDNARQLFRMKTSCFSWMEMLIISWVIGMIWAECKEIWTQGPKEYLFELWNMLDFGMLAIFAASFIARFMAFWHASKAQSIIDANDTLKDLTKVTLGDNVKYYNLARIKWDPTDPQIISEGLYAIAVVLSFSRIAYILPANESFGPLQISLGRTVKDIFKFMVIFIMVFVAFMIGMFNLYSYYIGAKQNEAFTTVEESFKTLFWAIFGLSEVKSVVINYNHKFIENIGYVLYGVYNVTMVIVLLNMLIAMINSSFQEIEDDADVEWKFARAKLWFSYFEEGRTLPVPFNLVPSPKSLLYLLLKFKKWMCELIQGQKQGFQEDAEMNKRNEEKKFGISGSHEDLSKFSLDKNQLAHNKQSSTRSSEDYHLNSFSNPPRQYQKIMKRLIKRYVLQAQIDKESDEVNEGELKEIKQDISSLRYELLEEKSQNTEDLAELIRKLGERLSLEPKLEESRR
Chain of Short transient receptor potential channel 4 (Mus musculus) (Q9QUQ5 whole entry, looked up): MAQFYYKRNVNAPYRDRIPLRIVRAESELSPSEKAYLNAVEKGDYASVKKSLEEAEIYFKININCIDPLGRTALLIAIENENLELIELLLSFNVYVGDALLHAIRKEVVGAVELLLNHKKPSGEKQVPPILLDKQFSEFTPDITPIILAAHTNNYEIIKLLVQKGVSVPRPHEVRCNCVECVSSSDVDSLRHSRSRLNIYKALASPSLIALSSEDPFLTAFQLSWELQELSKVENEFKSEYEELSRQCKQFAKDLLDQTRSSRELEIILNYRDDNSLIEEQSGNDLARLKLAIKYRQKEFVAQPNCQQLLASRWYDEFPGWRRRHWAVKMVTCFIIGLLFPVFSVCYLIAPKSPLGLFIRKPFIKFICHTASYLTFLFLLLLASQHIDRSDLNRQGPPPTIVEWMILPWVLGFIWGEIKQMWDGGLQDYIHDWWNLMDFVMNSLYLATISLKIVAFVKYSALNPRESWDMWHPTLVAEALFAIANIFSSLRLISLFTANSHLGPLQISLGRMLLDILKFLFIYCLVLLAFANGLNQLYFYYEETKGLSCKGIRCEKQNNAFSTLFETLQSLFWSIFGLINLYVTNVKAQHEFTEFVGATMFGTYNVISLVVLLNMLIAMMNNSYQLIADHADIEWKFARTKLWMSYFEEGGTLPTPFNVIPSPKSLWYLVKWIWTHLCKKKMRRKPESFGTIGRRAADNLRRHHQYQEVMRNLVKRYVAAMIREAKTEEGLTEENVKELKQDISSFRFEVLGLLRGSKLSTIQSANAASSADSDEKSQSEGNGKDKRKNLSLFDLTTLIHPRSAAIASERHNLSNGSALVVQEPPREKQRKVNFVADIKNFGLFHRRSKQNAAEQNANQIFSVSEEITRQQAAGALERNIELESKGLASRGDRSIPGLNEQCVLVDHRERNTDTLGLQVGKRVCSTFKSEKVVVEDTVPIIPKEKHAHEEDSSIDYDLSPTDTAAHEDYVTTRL

Fc1ccc(C2CCNCC2COc2ccc3c(c2)OCO3)cc1 (stereo not given)
active: activation [1] 202% | activation [12] 26.8% | activation [15] 15.8%
inactive: outcome [2] | outcome [3] | outcome [4] | outcome [5] | outcome [6] | outcome [7] | outcome [8] | outcome [9] | outcome [10] | outcome [11] | outcome [13] | outcome [14] | outcome [16]

O=S(=O)(c1ccccc1)c1nnn2c1nc(NC1CCN(Cc3ccccc3)CC1)c1cc(Cl)ccc12
inactive: outcome [2] | outcome [3] | outcome [4] | outcome [5] | outcome [6] | outcome [7] | outcome [8] | outcome [9] | outcome [10] | outcome [11] | outcome [12] | outcome [13] | outcome [14] | outcome [15] | outcome [16]
active: activation [1] 64%

CCOC(=O)[C@@H]1CCNC[C@@H]1c1ccccc1
active: activation [1] 217% | activation [2] 83% | activation [10] 30.5%
inactive: outcome [3] | outcome [4] | outcome [5] | outcome [6] | outcome [7] | outcome [8] | outcome [9] | outcome [11] | outcome [12] | outcome [13] | outcome [14] | outcome [15] | outcome [16]

COc1ccc(C2Nc3ccccc3C(=O)N2Cc2ccco2)cc1COc1ccc(NC(C)=O)cc1 (stereo not given)
active: activation [10] 29%
inactive: outcome [1] | outcome [2] | outcome [3] | outcome [4] | outcome [5] | outcome [6] | outcome [7] | outcome [8] | outcome [9] | outcome [11] | outcome [12] | outcome [13] | outcome [14] | outcome [15] | outcome [16]

CCOC(=O)C1(CCOc2ccccc2)CCN(Cc2ccc(OC)c(O)c2)CC1
inactive: outcome [3] | outcome [4] | outcome [5] | outcome [6] | outcome [7] | outcome [8] | outcome [9] | outcome [11] | outcome [12] | outcome [13] | outcome [14] | outcome [15] | outcome [16]
active: activation [1] 207% | activation [2] 80% | activation [10] 66.5%

Cc1cc(C)cc(C(=O)N(CCc2ccccc2)C2=CC3CCC(C2)N3C)c1 (stereo not given)
active: activation [1] 86% | activation [2] 57% | activation [10] 67%
inactive: outcome [3] | outcome [4] | outcome [5] | outcome [6] | outcome [7] | outcome [8] | outcome [9] | outcome [11] | outcome [12] | outcome [13] | outcome [14] | outcome [15] | outcome [16]

CCc1cccc(CC)c1NC(=S)NCC(c1cccnc1)N(C)C (stereo not given)
active: activation [1] 79% | activation [2] 67% | activation [10] 46%
inactive: outcome [3] | outcome [4] | outcome [5] | outcome [6] | outcome [7] | outcome [8] | outcome [9] | outcome [11] | outcome [12] | outcome [13] | outcome [14] | outcome [15] | outcome [16]

Cc1cc(OCCCn2ccnc2)ccc1[N+](=O)[O-]
active: activation [1] 134% | potentiation [14] 18.2%
inactive: outcome [2] | outcome [3] | outcome [4] | outcome [5] | outcome [6] | outcome [7] | outcome [8] | outcome [9] | outcome [10] | outcome [11] | outcome [12] | outcome [13] | outcome [15] | outcome [16]

C=CCn1c(CCNC(=O)c2ccco2)nc2ccccc21
inactive: outcome [3] | outcome [4] | outcome [5] | outcome [6] | outcome [7] | outcome [8] | outcome [9] | outcome [10] | outcome [11] | outcome [13] | outcome [14] | outcome [15] | outcome [16]
active: activation [1] 165% | activation [2] 70% | activation [12] 55%

O=C(NCc1cccnc1)C1CCCN(Cc2cnn(-c3ccccc3)c2-n2cccc2)C1 (stereo not given)
inactive: outcome [2] | outcome [3] | outcome [4] | outcome [5] | outcome [6] | outcome [7] | outcome [8] | outcome [9] | outcome [11] | outcome [13] | outcome [14] | outcome [15] | outcome [16]
active: activation [1] 83% | activation [10] 46% | activation [12] 16.2%

O=C(CCC1CCCC1)c1c(O)c2ccccc2oc1=O
inactive: outcome [2] | outcome [3] | outcome [4] | outcome [5] | outcome [6] | outcome [7] | outcome [8] | outcome [9] | outcome [11] | outcome [13] | outcome [14] | outcome [16]
active: activation [1] 222% | activation [10] 25% | activation [12] 19.6% | activation [15] 51.5%

Cc1ccc2[nH]c3c(=O)n(CCc4cnc[nH]4)cnc3c2c1
active: activation [1] 126% | activation [10] 27.5% | activation [12] 33.2%
inactive: outcome [2] | outcome [3] | outcome [4] | outcome [5] | outcome [6] | outcome [7] | outcome [8] | outcome [9] | outcome [11] | outcome [13] | outcome [14] | outcome [15] | outcome [16]

CCn1c(N)[n+](CC(=O)Nc2ccc(SC(F)F)cc2)c2ccccc21
inactive: outcome [2] | outcome [3] | outcome [4] | outcome [5] | outcome [6] | outcome [7] | outcome [8] | outcome [9] | outcome [10] | outcome [11] | outcome [13] | outcome [14] | outcome [15] | outcome [16]
active: activation [1] 200% | activation [12] 10.3%

Cc1cc(Br)ccc1OCCn1ccnc1
inactive: outcome [1] | outcome [2] | outcome [3] | outcome [4] | outcome [5] | outcome [6] | outcome [7] | outcome [8] | outcome [9] | outcome [11] | outcome [13] | outcome [14] | outcome [15] | outcome [16]
active: activation [10] 37.5% | activation [12] 11.7%

COc1cc(/C=C/C(=O)c2ccc3c(c2)OCO3)cc(Cl)c1O
inactive: outcome [2] | outcome [3] | outcome [4] | outcome [5] | outcome [6] | outcome [7] | outcome [8] | outcome [9] | outcome [11] | outcome [13] | outcome [14] | outcome [16]
active: activation [1] 113% | activation [10] 427% | activation [12] 69.2% | activation [15] 122%

Source: PubChem BioAssay
